In PubChem BioAssay AID720550 (National Center for Advancing Translational Sciences (NCATS), 2013):
Records with an inconclusive call do not appear. Where a call stands in place of a potency, no number is given. Calls of active or inactive are those of the source. Calls come from the whole dose curve; as a rule, active = well fitted curve in the direction sought with a large enough effect; inconclusive = small, poorly fitted or top-dose-only effect, or another doubt; inactive = no such curve, though single readings can be large or run the other way.

assay: qHTS for Inhibitors of Bloom's syndrome helicase (BLM): Thiazole Orange DNA Binding Counterscreen for SAR.; conditions: fluorescence; Potency: Thiazole orange DNA displacement; series mostly up to 57.1 µM
How it was run: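 Compounds pintool-added to 50 nM unlabeled DNA with 100 nM thiazole orange; fluorescence (ex 480/em 530 nm) read after 15 min at room temperature. Dye displacement flags nonspecific DNA binders; inactivity is the desired outcome.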

SMILES	Potency
N#Cc1cc(NC(=O)Nc2nnc(-c3ccncc3)s2)ccc1F	inactive
O=C(Nc1ccc2ccccc2c1)Nc1nnc(C2CCCCC2)s1	inactive
O=C(Nc1ccc(-c2nc3ccccc3[nH]2)cc1)Nc1ccc2occc2c1	inactive
O=C(Nc1ccc(Br)c(Br)c1)Nc1nnc(-c2cccnc2)s1	inactive
O=C(Nc1ccc(Cl)c(Cl)c1)Nc1nnc(N2CCNCC2)s1	inactive
Cc1ccccc1-c1nnc(NC(=O)Nc2ccc3ccccc3c2)s1	inactive
O=C(Nc1ccc2sccc2c1)Nc1nnc(-c2ccncc2)s1	inactive
N#CN/C(=N\c1nnc(-c2ccncc2)s1)Nc1ccc(F)c(C(F)(F)F)c1	inactive
O=C(Cc1nnc(-c2ccncc2)s1)Nc1ccc(F)c(C(F)(F)F)c1	inactive
Cc1cc(NC(=O)Nc2cccc(-c3ccncc3)n2)ccc1F	inactive
Cc1cnccc1-c1nnc(NC(=O)Nc2ccc(F)c(C(F)(F)F)c2)s1	inactive
O=C(Nc1cccc(C(F)(F)F)c1)Nc1nnc(-c2ccncc2)s1	inactive
O=S(=O)(Cc1ccc(Cl)c(Cl)c1)Nc1nnc(-c2ccncc2)s1	inactive
Cc1cc(NC(=O)Nc2nnc(C3CCCCC3)s2)ccc1F	inactive
CC(C)(C)NC(=O)Nc1nnc(-c2ccncc2)s1	inactive
O=C(Nc1ccc(Cl)c(C(F)(F)F)c1)Nc1nnc(-c2ccncc2)s1	inactive
O=C(Nc1ccc2ccccc2c1)Nc1nnc(-c2ccccn2)s1	inactive
O=C(Nc1ccc2ccccc2c1)Nc1nnc(-c2ccc(Cl)cc2)s1	inactive
CC(=O)c1cccc(NC(=O)Nc2nnc(-c3ccncc3)s2)c1	inactive

SMILES	Potency
COc1ccc(OC)c(-c2nnc(NC(=O)Nc3ccc4ccccc4c3)s2)c1	inactive
Cc1cc(NC(=O)Nc2nnc(-c3cccnc3)s2)ccc1F	inactive
O=C(Nc1ccc(Cl)c(Cl)c1)Nc1nnc(NC2CCNCC2)s1	inactive
c1ccc2[nH]c(Nc3nnc(-c4ccncc4)s3)nc2c1	inactive
O=C(Nc1ccc(N2CCOCC2)c(C(F)(F)F)c1)Nc1nnc(-c2ccncc2)s1	4.08 µM (active)
O=C(Nc1ccc(Cl)c(C(F)(F)F)c1)Nc1cccc(-c2ccncc2)n1	inactive
N#Cc1cc(NC(=O)Nc2nnc(-c3ccncc3)s2)ccc1-c1cn[nH]c1	inactive
O=C(Nc1ccc(F)c(F)c1)Nc1nnc(-c2ccncc2)s1	inactive
O=C(Nc1nnc(-c2ccncc2)s1)Nc1cc(C(F)(F)F)ccc1F	inactive
N#Cc1cccc(NC(=O)Nc2nnc(-c3ccncc3)s2)c1	inactive
O=C(NCc1ccc(Cl)c(Cl)c1)Nc1nnc(-c2ccncc2)s1	inactive
O=C(Nc1ccc2ccccc2c1)Nc1nnc(-c2ccccc2F)s1	inactive
O=C(Nc1nnc(-c2ccncc2)s1)Nc1ccc(Cl)c2ccccc12	inactive
O=C(Nc1ccc(-n2cncn2)c(F)c1)Nc1nnc(-c2ccncc2)s1	inactive
O=C(Nc1ccc2c(c1)OCO2)Nc1nnc(-c2ccncc2)s1	inactive
CC(C)(C)c1cccc(NC(=O)Nc2nnc(-c3ccncc3)s2)c1	inactive
O=C(Nc1ccc(F)c(C(F)(F)F)c1)Nc1nnc(C2CCCCC2)s1	inactive
O=C(Nc1nnc(-c2ccncc2)s1)Nc1ccc(Cl)cc1Cl	inactive
